In the first experiment the target is Follistatin (Homo sapiens) (UniProt P19883). Kind of experiment: follistatin binders on small-molecule microarrays, primary screen, biochemical, small-molecule microarray, 635/667 nm fluorescence (AID 1132). The following applies: FST binding, 635 nm fluorescence, higher = more signal.
Chain of Follistatin (Homo sapiens) (P19883 whole entry, looked up): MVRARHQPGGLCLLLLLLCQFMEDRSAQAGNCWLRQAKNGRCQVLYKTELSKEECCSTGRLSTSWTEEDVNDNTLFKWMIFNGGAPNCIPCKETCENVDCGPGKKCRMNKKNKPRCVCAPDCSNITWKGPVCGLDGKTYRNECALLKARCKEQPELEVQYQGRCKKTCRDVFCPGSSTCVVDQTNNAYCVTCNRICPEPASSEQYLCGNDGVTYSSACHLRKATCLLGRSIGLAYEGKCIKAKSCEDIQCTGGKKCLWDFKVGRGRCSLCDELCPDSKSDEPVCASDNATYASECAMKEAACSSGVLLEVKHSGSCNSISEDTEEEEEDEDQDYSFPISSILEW
`CN(C)CCCC[C@@H]1NC(=O)[C@@H]2C[C@H](C(=O)NCc3ccc(F)cc3)[C@H](c3ccc(O)cc3)N2C1=O` registered a composite z-score of 1.45.
Same read-out and setting: in the case of `CC(=O)c1ccc(C(O)C2C=CC3C(=O)N(C)C(=O)C3N2NC(=O)OC(C)(C)C)cc1` (configuration not stated) it was 0.046; in that of `CO[C@H]1O[C@H](CO)[C@@H](OC(=O)Nc2ccc3c(c2)OCO3)[C@@H]2OC(=O)[C@@H](Cc3ccccc3)C/C=C/C[C@H](Cc3ccccc3)C(=O)O[C@@H]12`, 0.974.
On the same count and under the same terms, the same measure for `O=C1NC(=O)C2C1C=CC(C(O)c1cccc(O)c1)N2Nc1ccc(Cl)cc1Cl` (configuration not stated): -0.127; for `Cc1ccc(S[C@]2(C(=O)NCCCN(C)C)CC(=O)N(Cc3ccccc3Cl)[C@@H]2c2ccc(CO)cc2I)cc1`: -0.667; for `O=c1cccc(-c2ccccc2C(F)(F)F)o1`: -0.547.
Same read-out and setting: in the case of `COCCOC(=O)N1C(=O)[C@@]2(c3cc(C#CCC(C(=O)OC)C(=O)OC)ccc31)[C@H](c1ccc(OCCO)cc1)N1[C@H](c3ccccc3)[C@H](c3ccccc3)OC(=O)[C@H]1[C@@H]2C(=O)N1CCCCCCC1` it was 1.5.
The molecule `C[C@H]1NC(=O)C([C@@H](C)OCc2ccccc2)NC(=O)[C@@]23C(=O)N[C@@H](Cc4ccccc4)C2[C@H](C)[C@@]2(C)O[C@H]2C3/C=C/C/C=C\CNC1=O` (some centres not stated) showed a composite z-score of 0.425.
The same measure, in the same setting: the same measure for `COCC(=C=CC[C@@H](O)c1cccc(OCCO)c1)C[C@@H](O)COCc1ccccc1`: 0.941; for `C=C(CCCC)C(=O)CC[C@H](OC(C)=O)c1ccccc1OCCO`: 1.16; for `CCC[C@@H]1C=C(C(=O)OCC)[C@H](c2ccccc2)N1S(=O)(=O)c1ccc(C)cc1`: 0.947.
Same read-out and setting: the same measure for `COCCOC(=O)N1C(=O)[C@@]2(c3cc(C#CC4(O)CCCCCC4)ccc31)[C@H](C(=O)N1CCc3cc(OC)c(OC)cc3C1)[C@H]1C(=O)O[C@H](c3ccccc3)[C@H](c3ccccc3)N1[C@@H]2c1ccc(O)cc1`: 1.26.
On the same count and under the same terms, in the case of `Cc1ccc(F)cc1S(=O)(=O)N[C@@H]1CCN(Cc2ccc3c(c2)OCO3)C1` it was 0.491; in that of `COCCOC(=O)N1C(=O)[C@@]2(c3cc(C#CC4(O)CCCCCC4)ccc31)[C@H](c1ccc(OCCO)cc1)N1[C@H](c3ccccc3)[C@H](c3ccccc3)OC(=O)[C@H]1[C@@H]2C(=O)N1CCCCCCC1`, 1.39.
For `CC(c1ccccc1)C(O)C1C=CC2C(=O)N(c3ccccc3)C(=O)C2N1Nc1ccc(C#N)cc1` (configuration not stated), the composite z-score is 1.12.
Still for that read-out and setting: in the case of `COC(=O)C(CC#Cc1ccc2c(c1)[C@]1(C(=O)N2)[C@H](c2ccc(O)cc2)N2[C@H](c3ccccc3)[C@H](c3ccccc3)OC(=O)[C@H]2[C@@H]1C(=O)N1CCc2cc(OC)c(OC)cc2C1)C(=O)OC` it was 1.36; in that of `C[N+](C)(C)CCCCCCNC(=O)[C@H]1C[C@H]2C(=O)NCC(=O)N2[C@H]1c1cccc(OCCO)c1`, 1.13; in that of `COC(=O)c1c(CC[C@@H](CO)NC(=O)N[C@@H](Cc2ccccc2)Cn2cc(-c3cncn3C)nn2)oc(C(C)=O)c1C(=O)OC`, 1.01.
The same measure, in the same setting: the same measure for `O=C1O[C@@H](c2ccccc2)[C@@H](c2ccccc2)N2[C@@H](c3ccc(O)cc3)[C@]3(C(=O)Nc4ccc(C#CC5=CCCCC5)cc43)[C@@H](C(=O)N3CCCCCCC3)[C@H]12`: 1.4; for `COC(=O)C1=CC(CCCO)=CC(C2CC2)N(Cc2cccc(OC(F)(F)F)c2)C=C1C(=O)OC` (configuration not stated): 0.0058.
With `COCCOC(=O)N1C(=O)[C@@]2(c3cc(C#CCC(C(=O)OC)C(=O)OC)ccc31)[C@H](C(=O)N1CCCCCCC1)[C@H]1C(=O)O[C@H](c3ccccc3)[C@H](c3ccccc3)N1[C@@H]2c1ccccc1OCCO`, the composite z-score is 1.45.
Same read-out and setting: the same measure for `COCCOC(=O)N1C(=O)[C@@]2(c3cc(C#CCCO)ccc31)[C@H](c1ccccc1OCCO)N1[C@H](c3ccccc3)[C@H](c3ccccc3)OC(=O)[C@H]1[C@@H]2C(=O)N1CCc2cc(OC)c(OC)cc2C1`: 1.14.
The same measure, in the same setting: the same measure for `COC(=O)[C@@H]1N=C(c2ccc(OCCCO)cc2)O[C@@H]1c1ccccc1CN=[N+]=[N-]`: 0.233; for `COC(=O)[C@H](Cc1ccc(O)cc1)N1CC2=CCCC=C[C@@H]2[C@H]1[C@H](O)Cc1ccccc1`: 0.359.
Still for that read-out and setting: in the case of `C=CC[C@@]1(C(=O)N(C)C)N=C(c2ccc(OCCCO)cc2)O[C@@H]1c1ccccc1` it was 0.0236.

The target in another experiment is Fibroblast growth factor 2 (Homo sapiens) (UniProt P09038). Briefly: FGF2 binders on small-molecule microarrays, primary screen, biochemical, small-molecule microarray, 635/667 nm fluorescence (AID 1133). The following applies: small-molecule microarray binding, FGF2, fluorescence 635/667; higher = more signal.
Chain of Fibroblast growth factor 2 (Homo sapiens) (P09038 whole entry, looked up): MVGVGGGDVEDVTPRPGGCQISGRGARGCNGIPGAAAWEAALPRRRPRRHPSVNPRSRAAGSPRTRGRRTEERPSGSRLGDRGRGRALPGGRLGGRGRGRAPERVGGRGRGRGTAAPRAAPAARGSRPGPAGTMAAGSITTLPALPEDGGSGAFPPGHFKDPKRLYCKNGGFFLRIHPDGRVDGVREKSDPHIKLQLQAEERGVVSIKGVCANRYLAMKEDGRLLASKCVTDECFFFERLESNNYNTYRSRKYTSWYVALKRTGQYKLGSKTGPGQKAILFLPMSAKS
`CO[C@H]1O[C@H](CO)[C@@H](OC(=O)Nc2ccccc2)[C@@H]2OC(=O)[C@H](Cc3ccccc3)C/C=C/C[C@@H](Cc3ccccc3)C(=O)O[C@@H]12`: the composite z-score worked out at 1.74.
Same read-out and setting: the same measure for `CCCCC(=C=CC[C@@H](O)c1ccc(OCCO)cc1)C[C@@H](O)c1ccccn1`: 0.611; for `C=CCC(OC(C)=O)[C@@H]1[C@@H](N(Cc2cccc3ccccc23)C(=O)c2ccc(-c3ccccc3)cc2)c2cc(OCCCO)ccc2N1C(=O)c1ccc2ccccc2n1` (some centres not stated): -0.0329; for `COCCOC(=O)N1C(=O)[C@@]2(c3cc(C#CC4(O)CCCCCC4)ccc31)[C@H](c1ccc(OCCO)cc1)N1[C@H](c3ccccc3)[C@H](c3ccccc3)OC(=O)[C@H]1[C@@H]2C(N)=O`: 1.55.
Consider `COc1ccc([Si](C)(C)[C@H]2[C@H](CCO)O[C@@]3(C(=O)N(Cc4ccc(N5CCOC5=O)cc4)c4ccccc43)[C@@H]2C)cc1`, for which the composite z-score was -0.271.
Same read-out and setting: the same measure for `Cc1c(-c2ccc(-c3ccc(Cl)c(Cl)c3)o2)nc(-c2ccccc2)c2c1CO[Si]2(C(C)C)C(C)C`: -0.255; for `O=C1OCCC=C[C@H]2OC34C=CCN(CCN5CCOCC5)C(=O)[C@H]3N(CCCO)C(=O)[C@@H]4C12` (some centres not stated): -1.26; for `COC(=O)[C@@]1(Cc2ccc(F)cc2)[C@H]2c3cc(C(=O)N(C)C)n(CCO)c3C[C@H]2CN1C(=O)c1ccccc1`: -0.566.
The molecule `CC(C)C[C@H]1NC(=O)[C@@H](C)NC(=O)[C@@]23C(=O)N[C@@H](Cc4ccccc4)C2[C@H](C)[C@@]2(C)O[C@H]2C3/C=C/C/C=C\CNC1=O` (some centres not stated) returned a composite z-score of 0.238.
Same read-out and setting: the same measure for `N#Cc1ccc(C(O)C2C=CC3C(=O)N(c4ccccc4)C(=O)C3N2Nc2ccc([N+](=O)[O-])cc2)cc1` (configuration not stated): -0.207; for `CN(C)CCCC[C@@H]1NC(=O)[C@@H]2C[C@H](C(=O)NCc3ccc(F)cc3)[C@H](c3ccc(O)cc3)N2C1=O`: 1.91; for `CC(=O)c1ccc(C(O)C2C=CC3C(=O)N(C)C(=O)C3N2NC(=O)OC(C)(C)C)cc1` (configuration not stated): 0.14.
The same measure, in the same setting: in the case of `CO[C@H]1O[C@H](CO)[C@@H](OC(=O)Nc2ccc3c(c2)OCO3)[C@@H]2OC(=O)[C@@H](Cc3ccccc3)C/C=C/C[C@H](Cc3ccccc3)C(=O)O[C@@H]12` it was 0.684; in that of `O=C1NC(=O)C2C1C=CC(C(O)c1cccc(O)c1)N2Nc1ccc(Cl)cc1Cl` (configuration not stated), 0.0853; in that of `Cc1ccc(S[C@]2(C(=O)NCCCN(C)C)CC(=O)N(Cc3ccccc3Cl)[C@@H]2c2ccc(CO)cc2I)cc1`, -1.09.
Same read-out and setting: in the case of `O=c1cccc(-c2ccccc2C(F)(F)F)o1` it was -0.661; in that of `COCCOC(=O)N1C(=O)[C@@]2(c3cc(C#CCC(C(=O)OC)C(=O)OC)ccc31)[C@H](c1ccc(OCCO)cc1)N1[C@H](c3ccccc3)[C@H](c3ccccc3)OC(=O)[C@H]1[C@@H]2C(=O)N1CCCCCCC1`, 0.614; in that of `C[C@H]1NC(=O)C([C@@H](C)OCc2ccccc2)NC(=O)[C@@]23C(=O)N[C@@H](Cc4ccccc4)C2[C@H](C)[C@@]2(C)O[C@H]2C3/C=C/C/C=C\CNC1=O` (some centres not stated), 0.545.
For `COCC(=C=CC[C@@H](O)c1cccc(OCCO)c1)C[C@@H](O)COCc1ccccc1`, the composite z-score was -0.237.
Molecule `C=C(CCCC)C(=O)CC[C@H](OC(C)=O)c1ccccc1OCCO` showed a composite z-score of 0.105.
Same read-out and setting: in the case of `CCC[C@@H]1C=C(C(=O)OCC)[C@H](c2ccccc2)N1S(=O)(=O)c1ccc(C)cc1` it was 0.538.
`COCCOC(=O)N1C(=O)[C@@]2(c3cc(C#CC4(O)CCCCCC4)ccc31)[C@H](C(=O)N1CCc3cc(OC)c(OC)cc3C1)[C@H]1C(=O)O[C@H](c3ccccc3)[C@H](c3ccccc3)N1[C@@H]2c1ccc(O)cc1` returned a composite z-score of 1.1.
The same measure, in the same setting: the same measure for `Cc1ccc(F)cc1S(=O)(=O)N[C@@H]1CCN(Cc2ccc3c(c2)OCO3)C1`: 0.279; for `COCCOC(=O)N1C(=O)[C@@]2(c3cc(C#CC4(O)CCCCCC4)ccc31)[C@H](c1ccc(OCCO)cc1)N1[C@H](c3ccccc3)[C@H](c3ccccc3)OC(=O)[C@H]1[C@@H]2C(=O)N1CCCCCCC1`: 1.47.
In turn, `CC(c1ccccc1)C(O)C1C=CC2C(=O)N(c3ccccc3)C(=O)C2N1Nc1ccc(C#N)cc1` (configuration not stated) yielded a composite z-score of 0.329.
Still for that read-out and setting: in the case of `COC(=O)C(CC#Cc1ccc2c(c1)[C@]1(C(=O)N2)[C@H](c2ccc(O)cc2)N2[C@H](c3ccccc3)[C@H](c3ccccc3)OC(=O)[C@H]2[C@@H]1C(=O)N1CCc2cc(OC)c(OC)cc2C1)C(=O)OC` it was 1.17; in that of `C[N+](C)(C)CCCCCCNC(=O)[C@H]1C[C@H]2C(=O)NCC(=O)N2[C@H]1c1cccc(OCCO)c1`, 1.63.
Same read-out and setting: the same measure for `COC(=O)c1c(CC[C@@H](CO)NC(=O)N[C@@H](Cc2ccccc2)Cn2cc(-c3cncn3C)nn2)oc(C(C)=O)c1C(=O)OC`: -0.0088.
On the same count and under the same terms, in the case of `O=C1O[C@@H](c2ccccc2)[C@@H](c2ccccc2)N2[C@@H](c3ccc(O)cc3)[C@]3(C(=O)Nc4ccc(C#CC5=CCCCC5)cc43)[C@@H](C(=O)N3CCCCCCC3)[C@H]12` it was 1.19; in that of `COC(=O)C1=CC(CCCO)=CC(C2CC2)N(Cc2cccc(OC(F)(F)F)c2)C=C1C(=O)OC` (configuration not stated), -0.653; in that of `COCCOC(=O)N1C(=O)[C@@]2(c3cc(C#CCC(C(=O)OC)C(=O)OC)ccc31)[C@H](C(=O)N1CCCCCCC1)[C@H]1C(=O)O[C@H](c3ccccc3)[C@H](c3ccccc3)N1[C@@H]2c1ccccc1OCCO`, 1.43.
The molecule `COCCOC(=O)N1C(=O)[C@@]2(c3cc(C#CCCO)ccc31)[C@H](c1ccccc1OCCO)N1[C@H](c3ccccc3)[C@H](c3ccccc3)OC(=O)[C@H]1[C@@H]2C(=O)N1CCc2cc(OC)c(OC)cc2C1` showed a composite z-score of 1.25.

For the origin of these results see PubChem BioAssay.
